Test results taken from PubChem BioAssay AID1159580 (chemical genetic matrix, 2015).
Among all 5,500 compounds or so, about 2,000 (36%) were called active. About 18% were inconclusive and are not listed. Rule as the data show it: active = normalized growth mostly below about 0.91 (no sharp cut-off); inconclusive = no clear call, values can overlap the other calls; inactive = mostly above about 0.92. Some of the results follow.

Experiment: chemical genetic growth profiling, strain panel (AID 1159580);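 also: tested at 20 µM; growth read once vehicle control cultures reached saturation at 30 °C; 1 = growth at the plate median or of vehicle wells; lower values mean less growth of the strain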
Conditions: S. cerevisiae deletion strains, growth OD

Measured: normalized growth

CNc1ncnc2c1ncn2[C@H]1C[C@H](OP(=O)(O)O)[C@@H](COP(=O)(O)O)O1
inactive: locus YAL040C, strain CLN3, active compounds read low 0.995 | locus YCL061C, strain MRC1 (second series), active compounds read low 1.01 | locus YDR363W, strain ESC2, active compounds read low 1 | locus YER002W, strain NOP16, active compounds read low 0.983 | locus YGR229C, strain SMI1, active compounds read low 1.02 | locus YJR075W, strain HOC1, active compounds read low 1.01 | locus YNL175C, strain NOP13, active compounds read low 0.996 | locus YNL197C, strain WHI3, active compounds read low 1 | locus YNL224C, strain SQS1, active compounds read low 1 | locus YNL322C, strain KRE1, active compounds read low 1.01 | locus YOR083W, strain WHI5 (second series), active compounds read low 1.01 | locus YPL055C, strain LGE1, active compounds read low 1.01 | locus YPL241C, strain CIN2, active compounds read low 1
